# Measured values: the supplement of paper PMC8728848
# The sample as a whole holds a higher share of the strongest signals than the screen did.
# B1: Clec39 (Caenorhabditis elegans) (protein)
# chain: MTSFYDNSSSSSKPVPLKTSRAQKIQILIFDNWKLILYGAISTLILVLAIMFSTLFFALPAANCDENSEPTKYYTTNAEITTTITTTNQKTTSTASSHLTTISSSATQIYSESSSSSTSQSTFTQSPPEISTTTIAPSDFSCQHGFTLVNNKCWKLVTSNQARPDADKICNGYGGATLFSIKSEQDNRAMIHFVKGQDIDFLWSGLLCSAGEPISCIWDIENGSTANYSNFADGFPNIVYGNCVYFITSGDEAGQWGNEQCGQVMNFVCELPATFQGKDGCKNNYEKSCYLRFDLNLTVPQAQNFCLEKCANLVSIHSANEVRFIMTIYDFIGEILIGALAPAQDFIYWLDGTPANYNNLKFFYNSTCVHMTVAPGMQNVGKWFTRFCTETGKFLCKRSIKNSCT
# Tests used:
# Assay in all cases: glycan array binding signal (z-score within array); higher = stronger binding
# Conditions in all cases: glycan notation: IUPAC condensed, linker removed
# [1] = target: Fuc(a1-2)Gal(b1-3)GlcNAc(b1-2)Man(a1-3)[Fuc(a1-2)Gal(b1-3)GlcNAc(b1-2)Man(a1-6)]Man(b1-4)GlcNAc(b1-4)GlcNAc
# Procedure, shortened: (§1)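 Columns mapping to the same glycan were averaged after glycan names were converted to IUPAC-condensed notation. The data come from 3228 arrays in the Consortium for Functional Glycomics database, limited to those with an available protein sequence. Binding is reported as a within-array Z-score averaged across arrays of one protein sequence and across linkers.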
# [2] = target: Fuc(a1-2)Gal(b1-3)GlcNAc(b1-3)GalNAc
# Procedure, shortened: as §1
# [3] = target: Fuc(a1-2)Gal(b1-4)GlcNAc6S
# Procedure, shortened: as §1
# [4] = target: Fuc(a1-2)Gal(b1-4)[Fuc(a1-3)]GlcNAc
# Procedure, shortened: as §1
# [5] = target: Fuc(a1-2)Gal(b1-4)[Fuc(a1-3)]GlcNAc(b1-2)[Fuc(a1-2)Gal(b1-4)[Fuc(a1-3)]GlcNAc(b1-4)]Man(a1-3)[Fuc(a1-2)Gal(b1-4)[Fuc(a1-3)]GlcNAc(b1-2)Man(a1-6)]Man(b1-4)GlcNAc(b1-4)GlcNAc
# Procedure, shortened: as §1
# [6] = target: Fuc(a1-2)[Gal(a1-3)]Gal(b1-3)GlcNAc
# Procedure, shortened: as §1
# [7] = target: Fuc(a1-2)[Gal(a1-3)]Gal(b1-4)GlcNAc(b1-2)Man(a1-3)[Fuc(a1-2)[Gal(a1-3)]Gal(b1-4)GlcNAc(b1-2)Man(a1-6)]Man(b1-4)GlcNAc(b1-4)GlcNAc
# Procedure, shortened: as §1
# [8] = target: Fuc(a1-2)[GalNAc(a1-3)]Gal(b1-4)Glc
# Procedure, shortened: as §1
# [9] = target: Fuc(a1-2)[GalNAc(a1-3)]Gal(b1-4)GlcNAc(b1-3)GalNAc
# Procedure, shortened: as §1
# [10] = target: Fuc(a1-3)[Gal(b1-4)]GlcNAc(b1-2)Man(a1-3)[Fuc(a1-3)[Gal(b1-4)]GlcNAc(b1-2)Man(a1-6)]Man(b1-4)GlcNAc(b1-4)[Fuc(a1-6)]GlcNAc
# Procedure, shortened: as §1
# [11] = target: Gal(a1-3)Gal(b1-3)GlcNAc(b1-3)GalNAc
# Procedure, shortened: as §1
# [12] = target: Gal(b1-3)GlcNAc(a1-3)Gal(b1-4)GlcNAc
# Procedure, shortened: as §1
# [13] = target: Gal(b1-3)GlcNAc(b1-3)Gal(b1-4)[Fuc(a1-3)]GlcNAc
# Procedure, shortened: as §1
# [14] = target: Gal(b1-3)GlcNAc(b1-3)Gal(b1-4)[Fuc(a1-3)]GlcNAc(b1-6)[Gal(b1-3)GlcNAc(b1-3)]Gal(b1-4)Glc
# Procedure, shortened: as §1
# [15] = target: Gal(b1-3)GlcNAc(b1-3)GalNAc
# Procedure, shortened: as §1
# [16] = target: Gal(b1-4)GlcNAc(b1-3)Gal(b1-3)GlcNAc
# Procedure, shortened: as §1
# [17] = target: Gal(b1-4)GlcNAc(b1-3)Gal(b1-4)GlcNAc(b1-2)[Gal(b1-4)GlcNAc(b1-3)Gal(b1-4)GlcNAc(b1-6)]Man(a1-6)[Gal(b1-4)GlcNAc(b1-3)Gal(b1-4)GlcNAc(b1-2)Man(a1-3)]Man(b1-4)GlcNAc(b1-4)[Fuc(a1-6)]GlcNAc
# Procedure, shortened: as §1
# [18] = target: Gal(b1-4)GlcNAc(b1-3)Gal(b1-4)GlcNAc(b1-3)Gal(b1-4)GlcNAc(b1-3)Gal(b1-4)GlcNAc(b1-3)Gal(b1-4)GlcNAc(b1-2)Man(a1-3)[Gal(b1-4)GlcNAc(b1-3)Gal(b1-4)GlcNAc(b1-3)Gal(b1-4)GlcNAc(b1-3)Gal(b1-4)GlcNAc(b1-3)Gal(b1-4)GlcNAc(b1-2)Man(a1-6)]Man(b1-4)GlcNAc(b1-4)GlcNAc
# Procedure, shortened: as §1
# [19] = target: Gal(b1-4)GlcNAc(b1-3)Gal(b1-4)GlcNAc(b1-6)[Gal(b1-3)]GalNAc
# Procedure, shortened: as §1
# [20] = target: Gal(b1-4)GlcNAc(b1-6)[Gal(b1-4)GlcNAc(b1-3)]GalNAc
# Procedure, shortened: as §1
# [21] = target: Gal3S(b1-3)GlcNAc
# Procedure, shortened: as §1
# [22] = target: Gal3S(b1-4)Glc6S
# Procedure, shortened: as §1
# [23] = target: Gal6S(b1-4)Glc6S
# Procedure, shortened: as §1
# [24] = target: GalNAc(b1-3)Gal(a1-4)Gal(b1-4)GlcNAc
# Procedure, shortened: as §1
# [25] = target: GalNAc(b1-3)GlcNAc
# Procedure, shortened: as §1
# [26] = target: GalNAc3S(b1-4)[Fuc(a1-3)]GlcNAc
# Procedure, shortened: as §1
binder,measurement,setting,value
B1,glycan array binding signal (z-score),[1],2.06
same,glycan array binding signal (z-score),[2],1.86
same,glycan array binding signal (z-score),[3],-0.018
same,glycan array binding signal (z-score),[4],0.187
same,glycan array binding signal (z-score),[5],3.52
same,glycan array binding signal (z-score),[6],-0.274
same,glycan array binding signal (z-score),[7],3.03
same,glycan array binding signal (z-score),[8],2.18
same,glycan array binding signal (z-score),[9],-0.527
same,glycan array binding signal (z-score),[10],4.38
same,glycan array binding signal (z-score),[11],-0.178
same,glycan array binding signal (z-score),[12],-0.68
same,glycan array binding signal (z-score),[13],-0.715
same,glycan array binding signal (z-score),[14],0.976
same,glycan array binding signal (z-score),[15],-0.666
same,glycan array binding signal (z-score),[16],-0.657
same,glycan array binding signal (z-score),[17],0.173
same,glycan array binding signal (z-score),[18],3.63
same,glycan array binding signal (z-score),[19],0.593
same,glycan array binding signal (z-score),[20],5.43
same,glycan array binding signal (z-score),[21],-0.524
same,glycan array binding signal (z-score),[22],0.293
same,glycan array binding signal (z-score),[23],2
same,glycan array binding signal (z-score),[24],1.49
same,glycan array binding signal (z-score),[25],-0.927
same,glycan array binding signal (z-score),[26],1.07
